In the library only some 11% were active in any assay of this set; here they are far more common.
NIH3T3 tox – Cytotoxic Profiling in NIH 3T3 Cell Line of Diverse Libraries Using Quantitative High-Throughput Screening; NIH 3T3 viability, CellTiter-Glo ATP luminescence, 48-72 h; Potency, µM (doses to about 96.7 µM), without a hit: top-dose activity change, negative = cytotoxicity, actives largely listed as inhibitors; 4.3% of 94,000 active; AID 1345082, 2018; note: % is set by controls: 0 for no effect and ±100 for the full control effect; nearly all actives have a fitted effect of over 55% in size
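NIH 3T3 cells at 400 cells/well received 23 nL of compound by pintool and were incubated 48 or 72 h at 37 °C. Viability was read as ATP-coupled CellTiter-Glo luminescence.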
FLuc inh-1 – Firefly luciferase inhibition profiling of diverse chemical library using quantitative high-throughput screening; Potency, µM (titrated, usually from 115 µM), hits mostly inhibitors; Luciferin 4-monooxygenase (Photinus pyralis), P08659; 2.5% of 76,000 active; purified P. pyralis luciferase, luminescence, biochemical; note: % is set by controls: 0 for no effect and ±100 for the full control effect; nearly all actives have a fitted effect of over 65% in size
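Biochemical qHTS: compound (6-point titration) added to 10uM D-luciferin plus 10uM ATP in Tris acetate pH 7.5 buffer with Mg, Tween-20 and BSA, then purified enzyme at 10nM; light output imaged.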
HEK cytotox – Cytotoxic Profiling in HEK 293 Cell Line of Diverse Libraries Using Quantitative High-Throughput Screening; 6.6% of 94,000 active; Potency, µM (titrated, usually from 115 µM), without a hit: at the top dose activity change, negative = cytotoxicity, usual class: inhibitors; HEK 293 viability, ATP luminescence (CellTiter-Glo), 48-72 h; note: % is set by controls: 0 for no effect and ±100 for the full control effect; nearly all actives have a fitted effect of over 60% in size
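qHTS cytotoxicity; HEK 293, 250 cells/well; compound pinned; 48 or 72 hr, 37 degree Celsius, 5% CO2, 95% humidity; CellTiter-Glo, 10 min RT; luminescence (ATP).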
NPR1 antag – Natriuretic polypeptide receptor (hNpr1) antagonism - Primary qHTS. Atrial natriuretic peptide receptor 1 (Homo sapiens), P16066. HEK293 hNpr1 GloSensor cGMP, ANP-stimulated luminescence. Potency, µM (doses to about 46.3 µM), without a hit: top-dose activity change, negative = inhibition, actives largely listed as inhibitors. 1.6% of 76,000 active. AID 1347048, 2019; calls by dose curve; note: % is set by controls: 0 for no effect and ±100 for the full control effect; nearly all actives have a fitted effect of over 60% in size
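HEK293 cells stably expressing human Npr1 and cGMP GloSensor pGS-40F, loaded 2 h with 2% GloSensor reagent, given compound 30 min at room temperature. Luminescence read before and 20 min after 0.1 nM hNppA.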
FLuc SDR no ATP – Firefly luciferase (FLuc-C-HiBiT) SDR gain of signal screen - without ATP; shares compounds with FLuc inh-1; Purified FLuc-C-HiBiT, Nano-Glo HiBiT luminescence, no ATP; Potency, µM (series often up to 32.7 µM), for the others: at the top dose activation (signal gain), actives largely listed as activators; 7.8% of 1,300 active; AID 1963318, 2024; note: nearly all actives have a fitted effect of over 55% in size
FLuc SDR ATP – Firefly luciferase (FLuc-C-HiBiT) SDR gain of signal screen - plus ATP; 8.7% of 1,300 active; Potency, µM (doses to about 32.7 µM), without a hit: top-dose activation (gain of signal), hits mostly activators; shares compounds with FLuc inh-1; purified FLuc-C-HiBiT + ATP, HiBiT complementation luminescence;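 note: signal reports ligand binding via conformational change of the enzyme rather than luciferase catalysis; % of control where 0% means no effect; nearly all actives have a fitted effect of over 55% in size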
FLuc inh-2 – Firefly luciferase (FLuc-C-HiBiT) enzymatic inhibition screen - Functional assay; 42% of 1,300 active; Potency, µM (highest dose often 32.7 µM), inactives show top-dose activity change, negative = inhibition, most hits filed as inhibitors; shares compounds with FLuc inh-1; purified FLuc-C-HiBiT enzyme, luciferin luminescence; note: % is set by controls: 0 for no effect and ±100 for the full control effect; nearly all actives have a fitted effect of over 70% in size
The depositor's hits bear a star; i = inactive; u = inconclusive; x = no result given; [ ] = another dose, or the depositor's remark. Unless noted, calls come from the whole dose curve; as a rule, active = well fitted curve in the direction sought with a large enough effect; inconclusive = small, poorly fitted or top-dose-only effect, or another doubt; inactive = no such curve, though single readings can be large; an effect the other way counts as inactive or inconclusive. Potency is the fitted concentration of half-maximal effect.

SMILES | NIH3T3 tox | FLuc inh-1 | HEK cytotox | NPR1 antag | FLuc SDR no ATP | FLuc SDR ATP | FLuc inh-2
CC1CCN(c2ncnc3c2cnn3-c2ccc(F)cc2)CC1 | x | x | x | x | 19% | 19% | 11µM*
CC(=O)NC1CCN(Cc2cn(-c3ccc(C)cc3)nc2-c2cccc(C)c2)C1 (centres undefined) | u | 13µM* | u | -1% | 15% | 9% | u
Cc1cc(CNc2ccc(-c3nc(CCCc4ccccc4)no3)cn2)no1 | -30% | u | u | u | x | x | x
COc1ccc(NC(=O)C2CCN(C(=O)c3ncn4c3COC(c3ccccc3)C4)CC2)cc1Cl (centres undefined) | 1% | 1.3µM* | 1% | u | 15% | 0.62µM* | 0.88µM*
CC(C)Oc1cccc(-c2cccc(COc3cnc4c(ccn4CC(=O)O)c3)c2)c1 | -23%[138 µM] | 11µM* | u | 4%[70.6 µM] | 7%[49.3 µM] | 5%[49.3 µM] | 18µM*
COc1cccc(-c2cc3c(=O)n(CCNC(=O)c4ccccc4Cl)ccn3n2)c1 | -24% | 13µM* | u | -19% | 19% | 13% | u
COCc1nc(C2CCN(C(=O)CCc3c[nH]c4ccccc34)C2)no1 (centres undefined) | -9% | i | -8% | -1% | x | x | x
Cc1ccc2nc(-c3ccc(NC(=O)COc4c(C)ccc(C)c4C)cc3)sc2c1 | x | x | x | x | 17% | 15% | u
COc1ccc(C(=O)Nc2cc(C(C)C)c(O)c(S(=O)(=O)c3ccc(Cl)cc3)c2C)cc1 | x | x | x | x | 12% | 12% | u
CCc1cccc(NC(=O)Cn2c(C)ccc(NS(=O)(=O)c3ccc(C)cc3)c2=O)c1 | 2% | i | -4% | -1% | x | x | x
Clc1ccc(Nc2ncc(-c3cccnc3)c3c2OCC3)cc1 | u | 5µM* | u | -22%[70.6 µM] | 11%[49.3 µM] | 8%[49.3 µM] | u
Cc1cccc(C(=O)Nc2ccc(-c3nc4ccccc4s3)cc2Cl)c1 | x | x | x | x | 13% | 8% | -1%
O=C(Nc1cccc(-c2ccc(N3CCOCC3)nn2)c1)Nc1cccc(Cl)c1F | 32µM* | 1.6µM* | 22µM* | u | 29% | 18% | 5.6µM*
c1ccc(-c2ccnc(NCCc3c[nH]c4ccccc34)n2)nc1 | u | 8.9µM* | u | -27% | 16% | 12% | u
O=C(O)c1cccc(-c2noc(-c3ccccc3F)n2)c1 | x | x | x | x | 11µM* | 0.005µM* | 0.0062µM*
CCCN1CCc2[nH]cnc2C12CCN(C(=O)c1ccc(CSC)o1)CC2 | -18% | i | -10% | -5% | x | x | x
CCOc1ccc2nc(N3CCN(C(=O)c4ccco4)CC3)sc2c1 | x | x | x | x | 24% | 15% | u
Cc1noc(C)c1S(=O)(=O)N1CC(c2nc(Cc3cccnc3)no2)C1 | -14% | x | -3% | x | x | x | x
O=C(Cc1ccccc1)N1CCCCC1c1nc(CCOCC2CCOCC2)no1 (centres undefined) | -37% | i | -29% | -10% | x | x | x
CCOc1ccc(-n2nc(CO)c(C(=O)NCc3ccccn3)n2)cc1 | x | x | x | x | 28% | 17% | u
CCCNC(=O)c1cccc2c1CCN2C(=O)Nc1cccc(C)c1 | 5% | 5µM* | u | -23% | u | 3.5µM* | 2.5µM*
COc1ccccc1-n1c(=O)c(C(=O)N2CCN([S+](=O)([O-])c3ccc(C)cc3)CC2)nc2cccnc21 | u | x | -8% | x | x | x | x
Cc1ccsc1CN1CC(N2CC(C(=O)N3CCCC3)CC2=O)C1 (centres undefined) | -11% | x | -13% | x | x | x | x
Cc1noc(C)c1CC(=O)N1CCOc2c(cc(-c3nc4ccccc4s3)cc2OC2CCOC2)C1 (centres undefined) | x | x | x | x | 12% | 12% | -4%
O=C(CC1CCCCN(Cc2ccccc2)C1=O)NCc1ccccc1 (centres undefined) | -32% | x | u | x | x | x | x
SMILES | NIH3T3 tox | FLuc inh-1 | HEK cytotox | NPR1 antag | FLuc SDR no ATP | FLuc SDR ATP | FLuc inh-2
CCOC(=O)N1CCc2c(sc(NCc3cccc(F)c3)c2C(=O)Nc2ccc(OC)cc2OC)C1 | x | x | x | x | 4% | u | 2.5µM*
CN1CCN(c2ccc(-c3cccc(N)c3)nn2)CC1 | i | 11µM* | -1% | u | 30% | u | 6.2µM*
CN1CC(=O)N(C2CCNC2)Cc2c1ncnc2N1CCC(c2ccccc2)CC1 (centres undefined) | 3% | x | 2% | x | x | x | x
COc1ccc(C(=O)COC(=O)CCCC(=O)Nc2ccc(C(C)=O)cc2)cc1 | x | x | x | x | 29% | 19% | u
O=C(c1ccccc1)N1CCC2(C1)C(=O)N(Cc1ccccc1)c1ccccc12 (centres undefined) | u | i | u | -27% | x | x | x
NC(=O)c1cccc(-c2n[nH]c3c2CC(=O)N(Cc2ccccc2)C3)c1 | u | i | -1%[172 µM] | -1%[70.6 µM] | x | x | x
N#Cc1cccnc1-c1ccc(C(=O)N2CCC(NC(=O)c3ccccc3)CC2)cc1 | -29% | x | u | x | x | x | x
CC(=O)N1CCn2c(nnc2C2CCCN2Cc2cn[nH]c2-c2cccs2)C1 (centres undefined) | -6% | x | i | x | x | x | x
CC1(NC(=O)C2CC2)CN(Cc2nc(-c3ccccc3OCc3ccccc3)cs2)C1 | u | 7.9µM* | 79µM* | -14%[70.6 µM] | 19%[49.3 µM] | 13%[49.3 µM] | u
C=CCN(Cc1nc(-c2cccc(Cl)c2)oc1C)C1CCS(=O)(=O)C1 (centres undefined) | -28% | i | -11% | 0% | x | x | x

Screens deposited in PubChem BioAssay by National Center for Advancing Translational Sciences (NCATS).
